Compound activity as filed in PubChem.
KDM5B inhibitor – Primary screen for KDM5B Histone Demethylases FDH-coupled qHTS. Lysine-specific demethylase 5B (Homo sapiens), Q9UGL1. KDM5B demethylase, FDH-coupled NADH fluorescence (FDH is formaldehyde dehydrogenase). Potency, µM (highest dose often 57.7 µM), hits mostly inhibitors. hit rate 2.6% among 220,000; active means well fitted inhibition curve with a large enough effect; inconclusive means small, poorly fitted or top-dose-only effect; inactive means no such curve, though single readings can be large or run the other way; further: potency means the concentration at half of the fitted maximal effect; 0% is about no effect; nearly all actives have a fitted effect of over 70% in size
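Measured: NADH fluorescence change, 30 min, RT. System: KDM5BΔAP 200 nM final, H3K4me3 peptide, α-KG, Fe(II), ascorbate, NAD⁺ plus FDH, pH 7.5 HEPES. Compounds: titrated, 10 min pre-incubation with enzyme.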
IP6K1 inh – Primary qHTS assay for small molecule inhibitors of Inositol hexaphosphate kinase 1 (IP6K1). hit rate 0.81% among 140,000. IP6K1 kinase, ADP-Glo luminescence, 2 h; stronger effect = lower value. Inositol hexakisphosphate kinase 1 (Homo sapiens), Q92551. activity change, % (series mostly up to about 58 µM); in the data active means activity change below about -25%; further: on the % scale 0 is the no-effect control and ±100 the full control effect
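ADP-Glo luminescence measures ADP made by human IP6K1 during a 2 h RT reaction with ATP/IP6 (mix at 1.3 mM/130 uM); top library doses 57.5 and 19.1 uM final.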
An asterisk follows results filed as active. An excerpt weighted towards active compounds, which were near 2.8% of everything screened.

How did COc1ccccc1-c1[nH]nc2ncc(-c3ccccc3O)nc12 do in these assays?
KDM5B inhibitor: inactive; IP6K1 inh: 14.9

How did COc1ccc(OC)c(S(=O)(=O)N2CCN(c3cccc(C)c3C)CC2)c1 do in these assays?
KDM5B inhibitor: inactive

Results for COc1ccccc1-c1cc2c(ccn2C)c(C(=O)NCC2CCOCC2)n1 ?
KDM5B inhibitor: inactive; IP6K1 inh: -10.8

How did c1ccc(CN2CCC[C@H]2c2nc(-c3ccc(-n4ccnc4)nc3)no2)cc1 do in these assays?
KDM5B inhibitor: inactive; IP6K1 inh: 4.2

How did O=C(COc1ccc(F)cc1)NCc1nnc2ccc(-c3ccccc3)nn12 do in these assays?
KDM5B inhibitor: inconclusive; IP6K1 inh: 10.0

How did CCOC(=O)COc1nc(C)c2c(c1C#N)CCCC2 do in these assays?
KDM5B inhibitor: inactive

What do the screens show for `O=C(N[C@H]1CO[C@H]2[C@@H]1OC[C@@H]2Nc1nccc(-c2cccs2)n1)C1CCCCC1`?
KDM5B inhibitor: 35.5µM*; IP6K1 inh: -3.7

What do the screens show for `O=c1cc(N2CCOCC2)oc2c(Nc3ccccn3)nccc12`?
KDM5B inhibitor: inconclusive; IP6K1 inh: -3.9

What do the screens show for `COCCNc1ncc(-c2ccsc2)c2c1OCC2`?
KDM5B inhibitor: 35.5µM*; IP6K1 inh: 5.8

What do the screens show for `COc1ccc(NC(=O)C2(C)CN(C)Cc3ccc(NCc4ccccc4)nc32)cc1` (stereo not drawn)?
KDM5B inhibitor: 31.6µM*; IP6K1 inh: 4.8

What do the screens show for `COC[C@@H]1CN(C(=O)c2cn3ccccc3n2)C[C@H]1c1nc(C)no1`?
KDM5B inhibitor: 20µM*; IP6K1 inh: -3.6

How did CCOCCCNC(=O)C1CCc2ncc(-c3ccsc3)n2C1 (stereo not drawn) do in these assays?
KDM5B inhibitor: inactive; IP6K1 inh: 19.2

Results for COc1ccc(-c2ccnc3nc(-c4cccs4)nn23)cc1 ?
KDM5B inhibitor: inconclusive; IP6K1 inh: 6.4

What do the screens show for `COc1ncccc1-c1cccc(CCOc2cnc3c(ccn3CC(=O)O)c2)c1`?
KDM5B inhibitor: 39.8µM*; IP6K1 inh: -10.9

How did COc1ccc(NC(=O)c2cn3cc(-c4ccc(F)cc4)sc3n2)cc1 do in these assays?
IP6K1 inh: -6.0

How did CC(=O)Nc1ccc(CN2CC[C@H](c3nnc(C(C)(C)C)o3)C2)cc1 do in these assays?
KDM5B inhibitor: inactive; IP6K1 inh: 7.1

How did COCCn1cnnc1SCc1nc2cc(Cl)ccc2n1Cc1ccccc1 do in these assays?
KDM5B inhibitor: inactive

How did COc1ccc([S+](=O)([O-])c2nnn3c2nc(N2CCOCC2)c2ccccc23)cc1 do in these assays?
KDM5B inhibitor: 79.4µM*; IP6K1 inh: 4.5

Results for CN(C)C[C@@H]1CN(c2ncccn2)C[C@H]1NC(=O)CCCc1ccccc1 ?
KDM5B inhibitor: 31.6µM*; IP6K1 inh: 6.1

Results for CCCNC(=O)NCC1c2cc(OC)c(OC)cc2CCN1C(=O)NCC (stereo not drawn) ?
KDM5B inhibitor: inactive; IP6K1 inh: 4.3

How did O=C(c1cccc(C(F)(F)F)c1)N1CCCN(c2nnc3ccc(Cl)cn23)CC1 do in these assays?
KDM5B inhibitor: inconclusive; IP6K1 inh: 38.1

How did O=c1cc(C(F)(F)F)[nH]c(=S)[nH]1 do in these assays?
KDM5B inhibitor: inactive

How did COc1ccccc1-c1ccc(CN2CCCCC2C(=O)NCc2ccc3c(c2)OCO3)cc1 (stereo not drawn) do in these assays?
IP6K1 inh: 8.2

What do the screens show for `NC(=O)c1ccc(OCC2CCCCC2)cc1`?
KDM5B inhibitor: inactive

How did CNC(=O)c1cc(-c2ccccc2OC)cc2c1OCCN2Cc1cccnc1 do in these assays?
KDM5B inhibitor: 28.2µM*; IP6K1 inh: -18.9

Results for O=C1[C@@H]2C[C@@H](CN2Cc2cnc3ccccc3c2)Oc2ccccc2N1CC1CC1 ?
KDM5B inhibitor: 44.7µM*; IP6K1 inh: -9.0

How did CN1Cc2cccn2CC1CNC(=O)c1cccn1C (stereo not drawn) do in these assays?
KDM5B inhibitor: inconclusive; IP6K1 inh: -10.1

Results for CCCCOCCCNC(=O)c1c(C)noc1-c1cc(OC)cc(OC)c1 ?
KDM5B inhibitor: inconclusive; IP6K1 inh: 19.6

What do the screens show for `CS(=O)(=O)Nc1ccc(-c2csc(NC3CC3)n2)cc1`?
KDM5B inhibitor: inactive

Results for COc1ccccc1C(=O)N1c2ncnn2C2(CCCCC2)[C@@H]2CCCC[C@@H]21 ?
KDM5B inhibitor: inactive; IP6K1 inh: -15.2

What do the screens show for `Fc1ccccc1-c1cnc2n[nH]c(-c3ccccc3)c2n1`?
KDM5B inhibitor: 31.6µM*; IP6K1 inh: 6.1

What do the screens show for `c1ccc(-c2ccnc3nc(CCC4CCCC4)nn23)nc1`?
KDM5B inhibitor: inconclusive; IP6K1 inh: 0.6

Results for COc1cccc(C(=O)N2CCC3(CC2)CC(c2cccc(C(F)(F)F)c2)=NO3)c1 ?
IP6K1 inh: 5.9

Results for Cc1ccc(NC(=O)c2cc3c(N4CCCC4)nc(C)cn3n2)cc1 ?
KDM5B inhibitor: inconclusive; IP6K1 inh: 0.0

What do the screens show for `CNC(=O)c1ccc(Cn2ccn3nc4c(c3c2=O)CCCC4)cc1`?
KDM5B inhibitor: inactive; IP6K1 inh: -10.2

What do the screens show for `COCCNC(=O)c1nc2sccn2c1-c1ccc(C)cc1`?
IP6K1 inh: 2.6

What do the screens show for `COc1ccc(CNC(=O)[C@@H](NC(=O)N2CCn3c2nc2ccccc23)C(C)C)cc1`?
KDM5B inhibitor: inactive

What do the screens show for `Cc1cccc(-c2cccc(CN3CCCC(C(=O)NCCCc4ccccc4)C3)c2)c1` (stereo not drawn)?
IP6K1 inh: -3.3

How did Cc1nn(-c2ccccc2)c2c1C(C1CC1)N(C1CN(C(=O)c3cccnc3)C1)C2=O (stereo not drawn) do in these assays?
IP6K1 inh: -1.3

How did CN(CCNC(=O)c1cccnc1N1CC2CC(C1)[C@H]1CCCC(=O)N1C2)C1CCCCC1 (stereo partly drawn) do in these assays?
KDM5B inhibitor: 31.6µM*; IP6K1 inh: 5.5

What do the screens show for `Cc1cc(C)c(S(=O)(=O)N2CCOC23CCN(C(=O)CC(C)C)CC3)c(C)c1`?
KDM5B inhibitor: inactive

How did COc1cccc(-c2cc(-c3ccc(OC)nc3)c3cncn3c2)c1 do in these assays?
KDM5B inhibitor: 31.6µM*; IP6K1 inh: -20.3

What do the screens show for `CN1Cc2cccn2CC1CNC(=O)c1ccco1` (stereo not drawn)?
KDM5B inhibitor: 28.2µM*; IP6K1 inh: -2.5

How did O=C(O)CCNc1c(-c2ccc(F)cc2)nc2cnccn12 do in these assays?
KDM5B inhibitor: 28.2µM*; IP6K1 inh: 6.2

What do the screens show for `Cn1nc(C(=O)N2CCOCC2)cc1C(=O)Nc1ccc(F)c(F)c1`?
KDM5B inhibitor: inactive

Results for O=C1NCCCCCCN(Cc2ccncc2)[C@@H]2CN(Cc3ccncc3F)CC[C@H]12 ?
KDM5B inhibitor: 20µM*; IP6K1 inh: 1.6

What do the screens show for `O=C(NCc1nnc2ccc(-c3ccccc3)nn12)c1ccc(F)cc1`?
KDM5B inhibitor: 31.6µM*; IP6K1 inh: 8.9

Results for Cc1onc(-c2ccccc2)c1C(=O)Nc1ccc(NC(=O)c2c(-c3ccccc3)noc2C)cc1 ?
KDM5B inhibitor: inactive

What do the screens show for `O=C1Nc2ccc(-c3ccc4c(c3)OCO4)cc2C(=O)N2CCN(C(=O)COc3ccccc3)C[C@H]12`?
KDM5B inhibitor: 28.2µM*; IP6K1 inh: -14.1

Results for Cc1ccc(-c2ccc(CN3CCCC(NC(=O)Cc4ccc(F)cc4)C3)cc2)cc1Cl (stereo not drawn) ?
IP6K1 inh: 1.2

How did Cc1ccc([S+](=O)([O-])c2nnn3c2nc(NCc2ccncc2)c2ccccc23)cc1C do in these assays?
KDM5B inhibitor: 89.1µM*; IP6K1 inh: 29.1
